Where “and” joins values, the source holds several entries; their conditions need not be identical. Equal entries are not always repeated. Inconclusive results are not listed. Calls of active or inactive are those of the source. Unless noted, the call rests on the fitted dose curve; in most records, active means well fitted curve in the direction sought with a large enough effect; inconclusive means small, poorly fitted or top-dose-only effect, or another doubt; inactive means no such curve, though single readings can be large; an effect the other way counts as inactive or inconclusive.

A short description of test [1]: Cell Viability - Hek293 (AID 427;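 active means compounds whose dose-response curve shows a full or clear partial loss of cell viability, called from curve shape rather than a numeric limit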;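 further: potency means the concentration at half of the fitted maximal effect; cells exposed to compound for 40 hours at 37 °C before reading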). As to conditions: qHTS. The procedure, abridged:
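qHTS, human embryonic kidney (adenovirus-transformed) cells; 40 hr cpd, 37 °C; CellTiter-Glo ATP luminescence. Norm: DMSO = 0, 100 uM tamoxifen = 100% inhibition. Hill-fit AC50.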
Background: qHTS replaces the single test concentration by a dilution series.

Test [2] is described as follows: Cell Viability - N2a (AID 540).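 Further: cells exposed to compound for 40 h at 37 °C; plate controls were DMSO alone for no effect and tamoxifen control for full effect; nearly all actives have a fitted effect of over 45% in size.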 The following applies: N2a mouse neuroblastoma cell viability; activity change, negative = cytotoxicity: at 92.2 µM (top of the series). The procedure, abridged: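 Luminescent ATP signal (CellTiter-Glo, 20 min at room temperature) served as the viability read-out after N2a cells were treated with compounds for 40 hours at 37 °C. Concentration-response data were fitted to the Hill equation for AC50.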

A short description of test [3]: Cell Viability - H-4-II-E (AID 543). Further: on the % scale 0 is the no-effect control and ±100 the full control effect; nearly all actives have a fitted effect of over 35% in size. As to conditions: H-4-II-E rat hepatoma viability; series mostly up to 92.2 µM. The essentials: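 Luminescent ATP signal (CellTiter-Glo) served as the viability read-out, with cytotoxicity seen as a concentration-dependent ATP drop. Cells were treated for 40 hours in complete medium. AC50 values derive from Hill-equation modelling.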

Test [4] is described as follows: Cellular Toxicity (caspase-3) SHSY5Y (AID 657). As to conditions: SH-SY5Y caspase-3 activation, DMSO zero, 10 µM staurosporine = 100%; series mostly up to 91.7 µM. The procedure, abridged: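 SH-SY5Y human neuroblastoma cells, 1500/well, exposed to compound for 16 hours at 37 °C in complete medium. Caspase-3/7 activity read by Caspase-Glo luminescence after 1 hr at room temperature, normalized to DMSO and 10 uM staurosporine; AC50 from Hill fit.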

Test [5] is described as follows: Cellular Toxicity (caspase-3) Mesangial (AID 660).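 Further: cells exposed to compound for 16 h before the caspase read.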 As to conditions: mesangial cells, normalized: DMSO 0%, 100 µM tamoxifen 100%; series mostly up to 91.7 µM. The essentials:
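Mesangial cells, 1000/well, 5 h settle at 37 °C; compound 16 h, 37 °C; Caspase-Glo 3/7 reagent 20 min RT; luminescence. Norm.: DMSO = 0%, tamoxifen 100 uM = 100%. AC50, Hill fit.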

The nature of test [6]: Cellular Toxicity (caspase-3) SK-N-SH (AID 661).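 Further: 0% = DMSO basal and 100% = 10 µM staurosporine.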 As to conditions: SK-N-SH caspase-3 activation, qHTS; series mostly up to 91.7 µM. The essentials: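 Human neuroblastoma SK-N-SH, 1500 cells/well, 5 hr pre-incubation, then compound 16 hr, 37 °C. Caspase-Glo 3/7 reagent, 1 hr RT, luminescence. Norm. to DMSO/10 uM staurosporine; Hill-fit AC50.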
A short description of test [7]: Cellular Toxicity (caspase-3) Renal Proximal Tubule (AID 667).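 Further: cells exposed to compound for 16 hours at 37 °C before detection; 0% = DMSO basal and 100% = 10 µM staurosporine.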 As to conditions: renal proximal tubule cells; series mostly up to 91.7 µM. The procedure, abridged: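 Freshly isolated primary rat kidney proximal tubule cells, 1000/well, treated 16 hr at 37 °C, then Caspase-Glo 3/7 luminescence after 1 hr. Normalized to DMSO and 10 uM staurosporine; AC50 from Hill fit.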

A short description of test [8]: Cell Viability - LYMP1-003 - Assay at 24 hr (AID 963).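 Further: plate controls were DMSO only for no effect and tetraoctylammonium bromide positive control for full effect.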 As to conditions: LYMP1-003 lymphoblastoid cell viability; series mostly up to 92.2 µM. The procedure, abridged:
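Cells seeded at 2500/well, 5 hr at 37 C; compounds added; 24 hr at 37 C; CellTiter-Glo added, 30 min room temperature; luminescence read. Decrease in ATP taken as cytotoxicity, AC50 from Hill modelling.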

A short description of test [9]: Cell Viability - LYMP2-003 (AID 965).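 Further: cells exposed to compounds for 24 h before reading; 0% = DMSO only and full effect = 92 µM tetraoctylammonium bromide; nearly all actives have a fitted effect of over 50% in size.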 As to conditions: LYMP2-003 lymphoblastoid cell viability; series mostly up to 92.2 µM. The procedure, abridged:
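Human lymphoblastoid LYMP2-003 cells, 2500/well, exposed to compounds for 24 h at 37 C in complete medium. Viability read as intracellular ATP by CellTiter-Glo luminescence; AC50 from Hill-equation fits of qHTS concentration-response data.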

A short description of test [10]: Cell Viability - LYMP2-005 (AID 967).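 Further: plate controls were DMSO only for no effect and 92 µM tetraoctylammonium bromide control for full effect.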 The following applies: LYMP2-005 lymphoblastoid cell viability; series mostly up to 92.2 µM. The essentials:
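Human lymphoblastoid LYMP2-005 cells, 2,500 per well in complete medium, rested 5 h at 37C then compound-treated 24 h at 37C. Intracellular ATP read by CellTiter-Glo luminescence after 30 min at room temperature; AC50 from Hill-equation fits of concentration-response data.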

The nature of test [11]: Cell Viability - LYMP2-009 (AID 968).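 Further: 0% = DMSO alone and the full-kill end = tetraoctylammonium bromide at 92 µM; nearly all actives have a fitted effect of over 55% in size.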 The following applies: LYMP2-009 lymphoblastoid cell viability; series mostly up to 92.2 µM.
Test [12] is described as follows: Cell Viability - LYMP2-017 (AID 972). Further: on the % scale 0 is the no-effect control and ±100 the full control effect; nearly all actives have a fitted effect of over 55% in size. The following applies: LYMP2-017 lymphoblastoid cell viability; series mostly up to 92.2 µM. The essentials:
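2500 cells/well, 5 h 37 C; cpd 24 h 37 C in complete medium; CellTiter-Glo, 30 min RT; luminescence (ATP). AC50 via Hill fit, qHTS.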

The nature of test [13]: Cell Viability - LYMP2-023 (AID 975).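 Further: cellular ATP measured by luciferase luminescence as viability proxy; plate controls were DMSO only for no effect and 92 µM tetraoctylammonium bromide control for full effect; nearly all actives have a fitted effect of over 55% in size.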 The following applies: LYMP2-023 lymphoblastoid cell viability; series mostly up to 92.2 µM. The essentials:
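2500 cells/well, 5 hr 37 C; cpd 24 hr 37 C; CellTiter-Glo, 30 min RT; luminescence. qHTS conc-response, Hill fit -> AC50. Pos ctrl tetraoctylammonium bromide.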

Test [14] can be described thus: Cell Viability - LYMP2-016 (AID 984). Further: on the % scale 0 is the no-effect control and ±100 the full control effect; nearly all actives have a fitted effect of over 55% in size. As to conditions: LYMP2-016 lymphoblastoid cell viability, qHTS; series mostly up to 92.2 µM. The procedure, abridged:
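Human lymphoblastoid LYMP2-016 cells, 2500 per well, treated with compounds for 24 h at 37 C. Viability read as intracellular ATP by CellTiter-Glo luminescence after 30 min at room temperature; AC50 from Hill fits of concentration-response.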

Test [15] addresses Vitamin D3 receptor (Homo sapiens) (UniProt P11473). The test is described as follows: qHTS assay for small molecule antagonists of vitamin D receptor signaling (AID 588541; calls by dose curve;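 further: receptor activated by calcitriol during compound treatment; on the % scale 0 is the no-effect control and ±100 the full control effect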). As to conditions: HEK293T VDR-UAS-bla, beta-lactamase ratio, antagonist mode; series mostly up to 76.7 µM. The procedure, abridged: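 Antagonist-mode beta-lactamase reporter assay: HEK293T VDR-UAS-bla cells were exposed to titrated compound alongside 1-alpha,25-dihydroxyvitamin D3 at 3 nM final for 16 h. Values were normalized to the 50 nM agonist control and DMSO basal, with IC50 and efficacy from Hill equation fits.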

The nature of test [16]: qHTS assay for small molecule agonists of retinoid X receptor alpha signaling (AID 588544). As to conditions: HEK293T RXRa-UAS-bla, beta-lactamase reporter, 18 h; 530 nm emission.
Test [17] is described as follows: qHTS assay for small molecule activators of the p53 signaling pathway (AID 651743; active means well fitted activation curve with a large enough effect in the signal ratio, not every such curve was filed as active; the % refers to the signal ratio; further: % of control where 0% means no effect). As to conditions: HCT-116 p53RE-bla, beta-lactamase FRET ratio, 16 h; activation: stronger effect = higher value. The procedure, abridged: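 Read-out is fluorescence intensity from the LiveBLAzer B/G FRET substrate, added for 2 hours at room temperature after HCT-116 p53RE-bla cells had been incubated with compounds for 16 hours at 37 C.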

Test [18] in a line: qHTS assay for cell viability of HEK293 cells (AID 743288). Further: on the % scale 0 is the no-effect control and ±100 the full control effect; nearly all actives have a fitted effect of over 50% in size. As to conditions: ATP luminescence (CellTiter-Glo), 18 h, stronger effect = lower value. The essentials: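 Parental HEK293 cells, 2,000 per well, preincubated at least 5 h at 37 C, then exposed to compounds in DMSO for 18 h at 37 C. Viability by CellTiter-Glo ATP luminescence after 30 min at room temperature.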
The nature of test [19]: Cell Viability - LYMP2-013 (AID 970). The following applies: LYMP2-013 lymphoblastoid cells viability; series mostly up to 92.2 µM. The essentials:
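qHTS; 2500 lymphoblastoid cells/well; 5 hr 37 C settle; cpd 24 hr 37 C; CellTiter-Glo, 30 min RT; luminescence. AC50 = Hill fit.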

Test [20] is described as follows: qHTS assay for small molecule agonists of the antioxidant response element (ARE) signaling pathway measured by Nrf2-dependant transcriptional activity - cell viability counter screen (AID 720653; active means well fitted curve in the direction sought with a large enough effect in the repeat runs; an effect the other way counts as inactive or inconclusive; further: on the % scale 0 is the no-effect control and ±100 the full control effect). The following applies: ARE-bla HepG2 viability, CellTiter-Glo ATP luminescence, 16 h; stronger effect = lower value. The procedure, abridged:
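Cytotoxicity counter screen: intracellular ATP quantified by CellTiter-Glo luminescence in the same ARE-bla HepG2 plates, after 16 h compound exposure and a 2 h beta-lactamase substrate step.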

Vitamin D3 receptor (Homo sapiens), sequence (P11473 whole entry, looked up): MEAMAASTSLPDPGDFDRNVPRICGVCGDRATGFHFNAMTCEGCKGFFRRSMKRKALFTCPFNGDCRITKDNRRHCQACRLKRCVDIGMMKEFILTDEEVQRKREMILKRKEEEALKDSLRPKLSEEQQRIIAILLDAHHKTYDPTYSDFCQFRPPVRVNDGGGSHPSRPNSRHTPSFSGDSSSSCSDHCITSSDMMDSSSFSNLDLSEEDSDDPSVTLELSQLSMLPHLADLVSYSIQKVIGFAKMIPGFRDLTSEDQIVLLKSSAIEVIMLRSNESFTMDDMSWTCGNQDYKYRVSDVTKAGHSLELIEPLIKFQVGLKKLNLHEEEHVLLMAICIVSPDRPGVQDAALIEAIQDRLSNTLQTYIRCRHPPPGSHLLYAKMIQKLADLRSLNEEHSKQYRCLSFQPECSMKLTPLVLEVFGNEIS

With `CC(C)(C)OOC(=O)c1ccccc1`, the Potency in test [1] was > 92 µM (inactive). The Potency result in test [2], in [3], in test [6], in test [9], in [10] and in test [11] was “inactive” each time. Also, the Potency entry in test [12], in [13] and in test [14] was “inactive” throughout. The compound was classed as inactive in test [4], in test [5], in test [7], in [8] and in test [15]. Also, the max response was 3.54% and -7.62% in [16]; 7.08% (inactive) and -4.29% (inactive) in test [18]. Also, the activation in test [17] is -3.4% (inactive) and 2.14% (inactive).
With `O=C(O)CCl`, the Potency in test [1] was > 92 µM (inactive). The Potency result in test [2], in test [3], in [6], in test [9], in test [10] and in test [19] was “inactive” each time. For the same compound, the Potency result in [13] and in test [14] was “inactive” each time. Besides, the outcome in test [4], in test [5], in test [7], in test [8] and in [15] was inactive. Further, the max response in test [16] was -10.2%; in test [20], 1.47% (inactive); in [18], -4.45% (inactive).
As for `Cc1cc(C)cc(OP(=O)(Oc2cc(C)cc(C)c2)Oc2cc(C)cc(C)c2)c1`, in test [1], the Potency was > 92 µM (inactive). Moreover, the activity change, negative = cytotoxicity in test [2] is -83.5% (active). Further, the Potency entry in test [3], in [6], in test [10], in test [11], in test [19] and in [13] was “inactive” throughout. The call in test [4], in test [5], in test [8] and in [15] was inactive. The max response is -11.1% in test [16], -9.8% (inactive) in [20] and -21.5% (inactive) in test [18]. In addition, the activation in test [17] is -0.0195% (inactive).
Turning to `O=C(O)C(Br)CBr` (configuration not stated), the Potency in test [1] was > 92 µM (inactive). Also, the Potency result in [2], in [6], in [9], in test [10], in test [11] and in test [12] was “inactive” throughout. Also, the Potency result in test [13] and in test [14] was “inactive” in each case. Also, the compound was classed as inactive in [4], in test [5], in [7] and in test [8]. Further, the max response in [16] is 10.3%; in test [18], -8.07% (inactive). Also, in test [17], the activation is 3.2% (inactive).
Regarding `Brc1ccc(Oc2ccc(Br)cc2Br)c(Br)c1`, the Potency result in [3], in test [6], in test [10], in [19], in [13] and in test [14] was “inactive” each time. The call in [4], in [5], in test [7], in test [8] and in [15] was inactive. Also, in [17], the activation is 2.43% (inactive). In test [20], the max response is -0.481% (inactive).
`CC(=O)CCC(C)=O`: the Potency in test [1] is > 92 µM (inactive). Further, the Potency result in test [2], in test [3], in [6], in test [10], in test [11] and in [19] was “inactive” in each case. For the same compound, the Potency entry in test [12], in test [13] and in [14] was “inactive” throughout. Also, the compound was called inactive in [4], in test [5], in [7], in test [8] and in test [15]. Also, the max response in test [16] turned out to be 0.0938%. Besides, in [17], the activation is 0.727% (inactive).
`Cc1ccc2c(c1N)C(=O)c1ccccc1C2=O`: the Potency in test [1] was > 92 µM (inactive). Moreover, the outcome in test [4], in test [5], in [7] and in [8] was inactive. In addition, the Potency result in test [6], in test [10], in test [11], in test [19], in [12] and in test [13] was “inactive” throughout. Further, the max response was -11.3% and 17.2% in test [16]; -21.8% (inactive) and -21.2% (inactive) in test [20]; -21.2% (inactive) and -23% (inactive) in test [18]. In addition, the activation in test [17] is 7.91% (inactive) and 8.94% (inactive).

The values are drawn from PubChem BioAssay (NCATS).
